Measurements from ChEMBL document CHEMBL3988442, “University of Dundee, Small-Polar-MMV Screening Library” (2021).
Among all 48,000 compounds or so, about 13,000 (27%) showed an effect of 50% or more. The list shows a part of the results.

The compounds below were run on Wolbachia pipientis (assay: Anti-Wolbachia Cell-Based Screen). Conditions: 5 µM.
Type: functional
Set-up: scale not given: in the data most compounds retested in dose-response had high values
With `CC(C)C(C(=O)O)c1cccc(Cl)c1` (stereo not given) the “Percent Effect” value was -23.59%. `CN(C)S(=O)(=O)N1C[C@H]2CCC[C@@]2(COCC2CC2)C1` was tested, and the “Percent Effect” value was -7.001%. For `CCCNC(=O)N1CCCC2(CCC(=O)N(CCc3c[nH]cn3)C2)C1` (stereo not given), the “Percent Effect” value was 12.8%. For `O=C(CS(=O)(=O)Cc1cc(Cl)c2c(c1)OCO2)N1CCCC1`, the “Percent Effect” value was 112.9%. For `O=C(c1ccc(Cl)cc1)N1CCn2c(nn(-c3ccncc3)c2=O)C1`, the “Percent Effect” value was 118.8%. With `O=C(Cn1cncn1)NCC1CCN(Cc2ccccc2Cl)CC1` the “Percent Effect” value was -9.372%. For `CC(C)(C)CNC1(Cc2cc(C(C)(C)O)on2)COC1`, the “Percent Effect” value was -22.48%. For `CC(C)Oc1cccc(CNC(=O)NC(C)(C(=O)O)c2ccco2)c1` (stereo not given), the “Percent Effect” value was 1.863%. For `Cn1cc(CN2CCCC23CCN(C(=O)c2cccn2C)CC3)cn1.O=C(O)C(F)(F)F`, the “Percent Effect” value was -11.73%. In the case of `Fc1ccc(C(CNc2ccncn2)N2CCCC2)cc1` (stereo not given), the “Percent Effect” value is reported as 85.77%. For `O=C1N(Cc2cccc(F)c2F)CCCC1(O)CNCc1ccccn1` (stereo not given), the “Percent Effect” value was -29.29%. With `CN(Cc1cccnc1)[C@@H]1CN(c2ncc(F)cn2)[C@@H]2CCCO[C@H]12` the “Percent Effect” value was 115.7%. In the case of `C=C(C)CN1CCC(NC(=O)NCCc2ccccc2OC)CC1`, the “Percent Effect” value is reported as 1.808%. With `O=C(O)C(F)(F)F.O=C(c1ccoc1)N1CCCC2(CCC(=O)N2Cc2cccnc2)C1` (stereo not given) the “Percent Effect” value was -3.168%. `Cn1cnnc1C1CCCN(C(=O)NCc2ccccc2)C1` (stereo not given) was tested, and the “Percent Effect” value was -1.027%. `c1cncc(OCc2nc(C3CC3)nn2-c2ccc3c(c2)OCCO3)c1` was tested, and the “Percent Effect” value was 1.227%. `CCCN1CCc2[nH]cnc2C12CCN(C(=O)CCn1cccn1)CC2` was tested, and the “Percent Effect” value was -44.41%. For `CC(=O)Nc1ccc(F)c(S(=O)(=O)NC(C)(C)C)c1`, the “Percent Effect” value was -3.757%. `O=C(c1ncoc1C1CC1)N1CCCN(CCCc2ccccc2)CC1` was tested, and the “Percent Effect” value was 104.8%. `Cc1cc(C)n(CC(=O)N2C[C@@H]3CC[C@H](C2)N(CC2CCC2)C3)c(=O)n1` was tested, and the “Percent Effect” value was 9.507%. With `Cc1sc(C(=O)NC(C)C)cc1S(=O)(=O)N(C)C` the “Percent Effect” value was 135.1%. `Cc1csc(C2CCCCN2C(=O)c2cnn3ccc(C)nc23)n1` (stereo not given) was tested, and the “Percent Effect” value was 2.073%. `CCCS(=O)(=O)N[C@H]1CN(c2ncccc2C(N)=O)C[C@@H]1C(C)C` was tested, and the “Percent Effect” value was -5.813%. For `Cc1ccc(CNC[C@H]2Cn3cc(-c4ccccc4)nc3CO2)cc1`, the “Percent Effect” value was -14.25%. In the case of `CCN1CCCN(C(=O)c2cnc(OC(C)C)c(Cl)c2)CC1`, the “Percent Effect” value is reported as 20.31%. For `c1coc(-c2nnc(CN3CCOC(Cn4cccn4)C3)o2)c1` (stereo not given), the “Percent Effect” value was -1.801%. With `CC(=O)N1CC[C@H]2NC(=O)N(Cc3ccccc3)C(=O)[C@H]21` the “Percent Effect” value was 6.922%. In the case of `COC(=O)c1ccc(CNC(C)(C)c2ccccc2OC)o1`, the “Percent Effect” value is reported as 5.551%. `CC(C#N)CNS(=O)(=O)c1ccc(F)c(Br)c1` (stereo not given) was tested, and the “Percent Effect” value was -7.227%. `CC(C)OCCC(=O)N(C)CCCc1cc(-c2ccccc2)no1` was tested, and the “Percent Effect” value was 2.535%. With `COc1ncccc1CN1C[C@H]2CCN(c3ccc(C)nn3)C[C@H]2C1.O=C(O)C(F)(F)F` the “Percent Effect” value was 107.5%. In the case of `c1cn2c(n1)CNCC(COCC1CC1)C2` (stereo not given), the “Percent Effect” value is reported as -6.113%. With `CNc1cc(C2CCN2c2ncccn2)nc(C)n1` (stereo not given) the “Percent Effect” value was 95.15%. `COCc1nc(CNC(=O)c2cc(C)c(C)[nH]c2=O)no1` was tested, and the “Percent Effect” value was -2.692%. For `Cc1cccc(S(=O)(=O)NCc2cccc(CS(C)(=O)=O)c2)c1`, the “Percent Effect” value was -26.55%. `CCn1cc(C(=O)N2CCCC(c3nccs3)C2)cn1` (stereo not given) was tested, and the “Percent Effect” value was 107.1%. `Cn1cccc1C(=O)N1CC[C@@H]2[C@@H]1CC(=O)N2CC1CCOCC1` was tested, and the “Percent Effect” value was -5.807%. For `C[C@@H]1CN(c2ccc3c(Cl)ccnc3c2F)CC(C(N)=O)O1` (stereo not given in full), the “Percent Effect” value was -9.196%. `Cc1cnc(CN(Cc2ccccc2)CC(O)c2cccs2)cn1` (stereo not given) was tested, and the “Percent Effect” value was -0.3476%. For `Cc1ccc(C(C(=O)NCCN2CCC(CO)CC2)N(C)C)cc1` (stereo not given), the “Percent Effect” value was 0.4619%. In the case of `C[C@@H]1CN(C2CCCCC2)CC[C@@]1(O)C1CCOCC1`, the “Percent Effect” value is reported as 98.71%. In the case of `COCCN1CC(C(=O)NCc2cccnc2-n2cccn2)CC1=O` (stereo not given), the “Percent Effect” value is reported as 120.6%. In the case of `CNC(=O)C(C)(C)N1CCC[C@H]1C(=O)NCC1CC1`, the “Percent Effect” value is reported as 11.03%. `CNC(=O)[C@@H]1C[C@@H](NC(=O)Cc2nonc2C)CN1Cc1sccc1C` was tested, and the “Percent Effect” value was 27.67%. `COc1cccc(CCn2ccnc2-c2cn(C3CCNCC3)nn2)c1` was tested, and the “Percent Effect” value was 111.7%. With `Cc1cc(C(=O)N(C)C(C)CC(C)C)on1` (stereo not given) the “Percent Effect” value was -13.06%. In the case of `O=C(c1ccc2nccnc2c1)N1CCN(CCO)[C@@H]2CS(=O)(=O)C[C@@H]21`, the “Percent Effect” value is reported as -5.397%. For `Cc1ccc2[nH]c(C(=O)NCCCn3ccnn3)c(C)c2c1`, the “Percent Effect” value was -11.21%. With `CN(C)C(=O)C1SCCc2ccccc21` (stereo not given) the “Percent Effect” value was -15.52%. In the case of `Cc1ccc(C(=O)N2CCSCC2)cc1NC(=O)NCC1CCC1`, the “Percent Effect” value is reported as -32.66%. For `O=C(c1ccnn1-c1ccc2ccccn12)N1CCOCC1`, the “Percent Effect” value was 95.26%. `COc1c(CNC2CCN(c3ccccn3)CC2)c(C(C)C)nn1C` was tested, and the “Percent Effect” value was 112.8%. In the case of `COC(=O)c1cccn1C1CCN(Cc2cccnc2)CC1`, the “Percent Effect” value is reported as 126.9%. `CC(C)CCS(=O)(=O)CC(=O)N1CCCC1c1cnn(C)c1` (stereo not given) was tested, and the “Percent Effect” value was 5.656%. With `O=C(CN1CC(c2nc(Cc3ccccc3)no2)C1)NCC1CCCO1.O=C(O)C(=O)O` (stereo not given) the “Percent Effect” value was 1.544%. In the case of `CNC(=O)CS(=O)(=O)C1CCN(S(=O)(=O)c2cccnc2)CC1`, the “Percent Effect” value is reported as 10.97%. In the case of `Br.COc1ccc(OCCc2cc(C3CCN(CC(C)C)C3)n[nH]2)cc1` (stereo not given), the “Percent Effect” value is reported as 140.6%. `CN(Cc1cnn(C)c1)S(=O)(=O)N1CCCC1c1ccco1` (stereo not given) was tested, and the “Percent Effect” value was -4.037%. In the case of `COCc1ccc(C(=O)N2CCCN(c3ccc(F)cc3)CC2)s1`, the “Percent Effect” value is reported as -6.209%. For `CCN(CC)CCNC(=O)c1ccc(Cl)c(NS(C)(=O)=O)c1`, the “Percent Effect” value was -1.52%. For `O=C(Cc1cccc(Cl)c1)Nc1cnccc1SCCCO`, the “Percent Effect” value was 7.035%. For `Cc1nccn1CCCC(=O)Nc1nc(C(C)C)nn1C`, the “Percent Effect” value was -14.12%. With `CC(=O)N1CCN(Cc2ccc(C(F)(F)F)c(F)c2)CC(O)C1` (stereo not given) the “Percent Effect” value was -15.55%. For `Cn1cc(C(=O)N2C[C@H]3C[C@H](Oc4ccccc4)C[C@H]3C2)cn1`, the “Percent Effect” value was 96.44%. `Cc1ccc(C(=O)NCCCn2cncn2)c(=O)[nH]1` was tested, and the “Percent Effect” value was 0.33%. For `O=C(NCCN1CCCC1)c1cc2c(s1)CCN2C(=O)c1ccccc1`, the “Percent Effect” value was 91.37%. For `CN(Cc1csc(-c2cccs2)n1)CC(O)CO` (stereo not given), the “Percent Effect” value was 2.949%. In the case of `CCC(CC)(CN)NC(C)c1ccccc1` (stereo not given), the “Percent Effect” value is reported as 4.415%. For `Cc1ccc(-c2nc(CSCCC(=O)NC(N)=O)co2)cc1`, the “Percent Effect” value was 98.78%. In the case of `CC(=O)c1ccc(Cl)c(Cl)c1OCC(=O)NCC(F)(F)F`, the “Percent Effect” value is reported as -11.44%.
